The sample as a whole holds a higher share of hits than the screen did.
IL1B secr inh: blocks inflammasome-driven IL-1 beta release. AID 743279. 360,000 tested, 4.7% active. THP-1 LPS/ATP IL-1B secretion, AlphaLISA, 16 h; active compounds read low. activity change, % at 57.5 µM; in the data active = activity change below about -50%; inconclusive = mostly about -30% to -49%
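Secreted IL-1B measured by AlphaLISA bead assay after 16 h compound exposure of THP-1 cells; compounds (final up to 57.5 uM) added 1 h before LPS (250 ng/mL) and ATP (1.25 mM) stimulation; lower signal means less secretion.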
HT1080NT lethal: kills 2HG-producing HT-1080-NT fibrosarcoma cells. 360,000 tested, 1.6% active. HT-1080-NT fibrosarcoma viability, CellTiter-Glo ATP luminescence, 48 h. Potency, µM (series often up to 46.1 µM), for the others: top-dose activity, negative = less viability, hits mostly cytotoxic. AID 686970;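 also: NT is the 2HG producing partner of a matched IDH1 knockdown line; potency is read from the fitted curve at half-maximal effect; 0% = DMSO-treated cells and -100% = media-only wells without cells; nearly all actives have a fitted effect of over 55% in size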
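Fibrosarcoma NT cells, 750 per well in 5% FBS RPMI, were exposed to compound for 48 hours. Viability: CellTiter-Glo luminescence.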
12-LOX inh: inhibitors of human 12S-lipoxygenase ALOX12 | 580,000 tested, 1.1% active | Potency, µM (doses to about 108 µM), without a hit: top-dose activity change, negative = inhibition, actives largely listed as inhibitors | purified 12hLO, xylenol orange hydroperoxide absorbance | P18054 | AID 1671190; also: potency is read from the fitted curve at half-maximal effect
Target sequence (P18054 whole entry, looked up): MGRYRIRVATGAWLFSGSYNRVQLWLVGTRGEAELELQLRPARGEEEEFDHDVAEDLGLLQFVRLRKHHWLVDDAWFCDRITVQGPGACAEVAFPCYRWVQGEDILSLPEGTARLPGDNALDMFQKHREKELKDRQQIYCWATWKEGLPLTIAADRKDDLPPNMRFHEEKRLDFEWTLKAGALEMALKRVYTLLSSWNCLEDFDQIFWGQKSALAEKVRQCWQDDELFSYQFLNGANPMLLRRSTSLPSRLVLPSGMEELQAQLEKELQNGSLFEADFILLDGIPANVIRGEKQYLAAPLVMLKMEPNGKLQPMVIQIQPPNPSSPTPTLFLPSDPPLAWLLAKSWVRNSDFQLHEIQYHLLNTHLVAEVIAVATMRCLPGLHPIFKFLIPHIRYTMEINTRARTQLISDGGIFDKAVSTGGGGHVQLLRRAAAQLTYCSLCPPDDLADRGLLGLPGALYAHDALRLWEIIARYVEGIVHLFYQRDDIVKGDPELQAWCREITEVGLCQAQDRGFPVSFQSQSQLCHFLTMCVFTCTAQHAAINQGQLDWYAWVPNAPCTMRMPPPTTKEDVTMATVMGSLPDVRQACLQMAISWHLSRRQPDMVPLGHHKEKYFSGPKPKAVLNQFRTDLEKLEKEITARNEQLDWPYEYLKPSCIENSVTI
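Purified human 12hLO (150 nM final) in 25 mM Hepes, 0.01% Triton X-100, pH 7.0 was preincubated 15 min at room temperature with compound. Then 40 uM arachidonic acid was added, 30 min. Hydroperoxide was read by Fe-XO absorbance ratio 573/405 nm.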
TDP1 cell noCPT: qHTS for Inhibitors of human tyrosyl-DNA phosphodiesterase 1 (TDP1): qHTS in cells in absence of CPT. Potency, µM (titrated, usually from 46.2 µM), for the others: top-dose activity change, negative = growth inhibition, most hits filed as inhibitors. 420,000 tested, 15% active. DT40 Tdp1-/- hTDP1 cells, no CPT, ATP luminescence, 48 h; also: potency is read from the fitted curve at half-maximal effect; nearly all actives have a fitted effect of over 55% in size
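A cellular qHTS used chicken DT40 cells lacking endogenous Tdp1 but carrying stably transfected human TDP1. Compounds were applied without camptothecin, and cell growth kinetics were judged by ATP-dependent luminescence after ≥48 hr.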
DT40 TDP1 CPT: growth inhibition of DT40 Tdp1-/-;hTDP1 cells with camptothecin (screen for TDP1 inhibitors); 420,000 tested, 12% active; Potency, µM (titrated, usually from 46.2 µM), for the others: at the highest dose activity change, negative = growth inhibition, hits mostly inhibitors; chicken DT40 Tdp1-/-;hTDP1 cells + 20 nM CPT, ATP luminescence, 48 h; also: potency is read from the fitted curve at half-maximal effect; nearly all actives have a fitted effect of over 55% in size
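Chicken DT40 Tdp1-/- cells stably complemented with human TDP1 were seeded at 400 cells/well in medium containing 20 nM camptothecin, exposed to pin-transferred compounds, and grown at 37 °C for at least 48 hr. Viability was read as ATP luminescence.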
HT1080 IDH1KD tx: toxicity to HT-1080 IDH1 knockdown cells (counter line) | HT-1080 IDH1 knockdown viability, ATP luminescence, 48 h | Potency, µM (top dose mostly 46.1 µM), for the others: at the top dose activity, negative = toxicity, usual class: cytotoxic | 360,000 tested, 2% active | AID 686971;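 also: potency is read from the fitted curve at half-maximal effect; 0% = DMSO wells and -100% = cell-free medium wells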
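IDH1KD HT-1080 cells, 750/well, RPMI + 5% FBS; compound pinned after 2 h settling; 48 h, 37 °C; CellTiter-Glo luminescence; % activity normalised to DMSO and no-cell wells; curves fitted, classed by r2 and efficacy.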
An asterisk follows results filed as active; i = inactive; u = inconclusive; x = no result given; ! = a repeat was not active; [ ] = remark or other dose. Unless noted, calls follow the shape of the dose curve; as a rule, active = well fitted curve in the direction sought with a large enough effect; inconclusive = small, poorly fitted or top-dose-only effect, or another doubt; inactive = no such curve, though single readings can be large; an effect the other way counts as inactive or inconclusive. Unless noted, % is scaled to controls: 0 for no effect and ±100 for the full control effect.

SMILES	IL1B secr inh	HT1080NT lethal	12-LOX inh	TDP1 cell noCPT	DT40 TDP1 CPT	HT1080 IDH1KD tx
COC(=O)CSc1nc(N)c2c3c(sc2n1)CCCC3C (stereo unspecified)	x	x	10.6%	x	x	x
CC(C)(C)c1ccc(-c2ccc3c(c2)S(=O)(=O)c2ccccc2C3=O)cc1	15.8	2.4%	-9.6%	23.1µM*	u	-0.9%
CCc1ccc(Nc2cc(C(=O)NCCCN(C)c3ccccc3)c3ccccc3n2)cc1	x	x	-16.9%	13µM*	u	x
CC(=O)c1cnn(-c2cc(Nc3ccc(F)cc3)nc(C)n2)c1C	x	x	-12.8%	x	x	x
CN1Cc2nc(Nc3ccccc3F)ccc2OCC1=O	x	x	7.1%[176 µM]	x	x	x
Cc1ccc(S(=O)(=O)CCC(=O)c2ccc(O)cc2O)cc1	-8.4	-4.1%	u	1.16µM*	1.84µM*	3.3%
Cc1cc(C)c2c(CN3CCN(Cc4ccccc4)CC3)cc(=O)oc2c1	0.0	-1.7%	14.1µM*!	-28.7%	u	0.0%
NS(=O)(=O)c1ccc2nc(NC(=O)Nc3ccccc3F)sc2c1	u	23.2%	26.7%	8.2µM*	u	-2.6%
COc1ccc(CNc2ccnc(-c3ccoc3)n2)c(OC)c1	x	x	u	-15.7%	-27.6%	x
CC1CCC(NC(=O)c2ccc3c(c2)S(=O)(=O)c2ccccc2C3=O)CC1 (stereo unspecified)	-3.9	-1.4%	6.1%	14.6µM*	u	-1.2%
COc1ccccc1CCNC(=O)Cc1c(C)c2ccc(OC)c(C)c2oc1=O	x	x	1.7%	x	x	x
CCCC(C)NC(=O)CN(c1cccc(OC)c1)S(C)(=O)=O (stereo unspecified)	x	x	23.5%	x	x	x
CCC(=O)Nc1nnc(SCC(=O)Nc2ccc3c(c2)OCO3)s1	2.7	-23.7%	-4.8%	u	u	-19.8%
O=C(COc1ccc2ccccc2c1Br)N1CCCCC1	20.4	19.3%	x	2.6%	u	-16.5%
O=C(O)COCc1ccccc1Cl	x	x	-7.4%	x	x	x
Cc1occc1C(=O)N1CCN(c2ccc(Cl)c(Cl)c2)CC1	-22.5	-0.4%	u	16.4µM*	u	-16.7%
CCOC(=O)c1cnc(SCc2nc(-c3ccccc3C)oc2C)nc1N	x	x	9.8%	x	x	x
O=C(c1ccco1)N1CCC2(CC1)NCCc1c2[nH]c2ccccc12	x	x	18.1%	x	x	x
CCc1ccccc1NC(=O)c1ncoc1-c1ccc(OC)c(OC)c1	x	x	-28.9%	x	x	x
COc1ccccc1C(=O)ON=C1c2ccccc2-c2ccccc21	-11.2	-10.3%	-14.4%	23.1µM*	-26.6%	-15.2%
O=[N+]([O-])c1ccc(Oc2cccc3cccnc23)c([N+](=O)[O-])c1	-28.6	u	u	6.51µM*	5.17µM*	23.1µM*
CC(O)(c1cccnc1)c1nc(-c2ccc3c(c2)OCO3)cs1 (stereo unspecified)	22.0	4.2%	-12.5%	u	16.4µM*	-19.3%
CC(=O)c1c[nH]c(C(=O)NCC2CCCO2)c1 (stereo unspecified)	-5.6	0.1%	-19.5%	-4.2%	-2.5%	0.1%
COc1ccc(-c2nc3ccc([N+](=O)[O-])cc3[nH]2)cc1	-7.3	0.7%	-26.6%	u	u	0.5%
Cc1ccc(C(=O)N/N=C/c2ccc(-c3ccccc3[N+](=O)[O-])o2)cn1	8.6	-13.0%	1.9%	u	20.6µM*	-7.9%
COCCN(C(=S)Nc1ccccc1OC)C(C)c1cccs1 (stereo unspecified)	7.4	5.7%	-21.9%	29.1µM*	23.1µM*	19.2%
COc1ccc(NC(=S)NCCCN2CCCC2)cc1Cl	-17.8	4.3%	-17.2%	2.5%	20.5%	7.5%
O=c1[nH]c2ccc(NCc3ccc(F)cc3)cc2[nH]1	26.1	1.6%	-2.6%	u	9.5%	2.2%

Screens: PubChem, National Center for Advancing Translational Sciences (NCATS)
